For 30 compounds, Potency and outcome results are on record in PubChem BioAssay (Tox21).

Values joined by “and” are separate entries in the source; they are usually repeats but may differ in a detail not shown here. Identical values can stand only once. Results filed as inconclusive are left out. The source holds several records for some structures; these can differ, active in one and inactive in another. Active and inactive are the calls of the source. Unless noted, calls come from the whole dose curve.

Experiment [1] concerns the target Nuclear receptor subfamily 1 group I member 3 (Homo sapiens) (UniProt Q14994). The experiment can be described thus: qHTS assay to identify small molecule antagonists of the constitutive androstane receptor (CAR) signaling pathway (AID 1224838; active = well fitted curve in the direction sought with a large enough effect in the repeat runs; an effect the other way counts as inactive or inconclusive;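 note: HepG2 cells stably expressing hCAR with CYP2B6 luciferase reporter stimulated by CITCO; nearly all actives have a fitted effect of over 40% in size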; note: potency is the fitted concentration of half-maximal effect). A digest of the protocol:
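Reporter luminescence was quantified after 24 h exposure of hCAR/CYP2B6-2.2kb double-stable HepG2 cells to compounds at 15 concentrations in the presence of 50 nM CITCO final.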
A general note: Quantitative high-throughput screening tests each substance at several concentrations.

The target is the same in experiment [2]. The experiment can be described thus: qHTS assay to identify small molecule agonists of the constitutive androstane receptor (CAR) signaling pathway (AID 1224839; active = well fitted curve in the direction sought with a large enough effect in the repeat runs; an effect the other way counts as inactive or inconclusive; note: nearly all actives have a fitted effect of over 15% in size; note: potency is the fitted concentration of half-maximal effect;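 for activation: HepG2 cells stably carrying human CAR and a CYP2B6 luciferase reporter; series mostly up to about 92 µM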). A digest of the protocol: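 In this screen, CAR-driven CYP2B6 promoter activity is measured by luminescence in HepG2-CYP2B6-hCAR cells after 24 h with test compounds and 0.75 uM PK11195 (final concentration).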

Experiment [3] is described as follows: qHTS assay to identify small molecule antagonists of the estrogen related receptor signaling pathway with the pleiotropic PPARgamma coactivator (PGC) from Tox21 10K library - cell viability counter screen (AID 1224840; active = well fitted cell-killing curve with a large enough effect in the repeat runs, not every such curve was filed as active; note: nearly all actives have a fitted effect of over 40% in size). A digest of the protocol: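 Here the PGC/ERR cells serve as a cytotoxicity control: they are exposed to compounds for 17.5 hours at 37 C, and live-cell signal is quantified using CellTiter-Fluor fluorescence.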

Experiment [4] can be described thus: qHTS assay to identify small molecule agonists of the hypoxia (HIF-1) signaling pathway - cell viability counter screen (AID 1224844). Note: nearly all actives have a fitted effect of over 50% in size. A digest of the protocol: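 Multiplexed with the HRE beta-lactamase assay, this viability read used CellTiter-Glo luminescence (30 min, RT) on HRE-bla ME-180 cells treated 17 hrs with compounds in 0.5% dialyzed FBS medium.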
A short description of experiment [5]: qHTS assay to identify small molecule agonists of H2AX (AID 1224845; active = well fitted activation curve with a large enough effect in the signal ratio in the repeat runs, not every such curve was filed as active; the % refers to the signal ratio). A digest of the protocol: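 Wild-type CHO-K1 cells, plated overnight, exposed 3hr at 37C to 15 concentrations (0.76% DMSO final). Lysed, then HTRF anti-pH2AX (S139) cryptate and anti-H2AX-d2 antibodies, 24 hr room temperature; 665/620 nm emission read.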
Experiment [6] is described as follows: qHTS assay to identify small molecule agonists of the hypoxia (HIF-1) signaling pathway (AID 1224846; active = well fitted activation curve with a large enough effect in the signal ratio in the repeat runs, not every such curve was filed as active; the % refers to the signal ratio). In a few lines:
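Hypoxia-pathway activation was scored as increased beta-lactamase from an HRE-controlled reporter in ME-180 cells; plated at 2,000 cells per well with 0.5% dialyzed FBS, they were exposed 17 hrs to compounds and then given CCF4-AM.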

Experiment [7] can be described thus: qHTS assay to identify small molecule agonists of H2AX - cell viability counter screen (AID 1224847). Note: nearly all actives have a fitted effect of over 30% in size. Note: potency is the fitted concentration of half-maximal effect. In a few lines:
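Read-out: CellTiter-Glo luminescence, 30 min RT. Cells: wild-type CHO-K1, 1000/well, 10% FBS, plated overnight at 37C. Treatment: 15 concentrations, 3 hr, 37C, 0.76% DMSO.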

In experiment [8] the target is Thyrotropin receptor (Homo sapiens) (UniProt P16473). The experiment can be described thus: qHTS assay to identify small molecule agonists of the thyroid stimulating hormone receptor (TSHR) signaling pathway (AID 1224843). Note: nearly all actives have a fitted effect of over 45% in size. A digest of the protocol: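 Steps: seed 800 TSHR-HEK293 cells per well; add test compound and hold 30 min at ambient temperature; dispense cAMP-d2 then anti-cAMP cryptate; incubate 1 h at ambient; measure fluorescence intensity.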
Thyrotropin receptor (Homo sapiens), sequence (P16473 whole entry, looked up): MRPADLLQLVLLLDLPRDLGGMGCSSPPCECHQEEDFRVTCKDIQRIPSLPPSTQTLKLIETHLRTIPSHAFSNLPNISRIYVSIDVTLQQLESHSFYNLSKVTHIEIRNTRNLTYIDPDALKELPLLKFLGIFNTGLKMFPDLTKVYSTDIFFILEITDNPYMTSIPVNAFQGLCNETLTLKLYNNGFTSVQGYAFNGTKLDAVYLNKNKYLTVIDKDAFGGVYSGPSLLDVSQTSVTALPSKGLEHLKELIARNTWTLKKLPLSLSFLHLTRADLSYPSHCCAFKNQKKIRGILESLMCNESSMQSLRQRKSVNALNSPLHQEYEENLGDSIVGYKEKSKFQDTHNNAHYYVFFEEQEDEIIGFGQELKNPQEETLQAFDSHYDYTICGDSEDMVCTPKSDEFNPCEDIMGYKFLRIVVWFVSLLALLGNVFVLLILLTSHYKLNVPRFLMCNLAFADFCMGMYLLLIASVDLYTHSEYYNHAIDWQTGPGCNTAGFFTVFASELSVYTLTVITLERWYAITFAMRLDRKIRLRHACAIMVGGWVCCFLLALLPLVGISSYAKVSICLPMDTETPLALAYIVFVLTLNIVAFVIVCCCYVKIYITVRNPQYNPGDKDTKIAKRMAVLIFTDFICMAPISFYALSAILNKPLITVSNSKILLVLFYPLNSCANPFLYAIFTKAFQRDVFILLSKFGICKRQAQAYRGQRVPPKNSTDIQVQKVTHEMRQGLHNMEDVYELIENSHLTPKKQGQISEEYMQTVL

Experiment [9] can be described thus: qHTS assay to identify small molecule antagonists of the estrogen related receptor signaling pathway with the pleiotropic PPARgamma coactivator (PGC) from Tox21 10K library (AID 1224841; call rule not given here; note: series mostly up to about 92 µM; actives are mostly falling curves and most rising ones were filed inactive; nearly all actives have a fitted effect of over 50% in size). In a few lines: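 Each well held 2,000 PGC/ERR cells, pre-incubated six hours (37 C, 5% CO2). Test substances in DMSO were added by pin tool and left for 18 h at 37 C before luciferase detection by One-Glo.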

A short description of experiment [10]: qHTS assay to identify small molecule agonists of the estrogen related receptor signaling pathway with the pleiotropic PPARgamma coactivator (PGC) from Tox21 10K library (AID 1224842; active = well fitted curve in the direction sought with a large enough effect in the repeat runs; an effect the other way counts as inactive or inconclusive; note: nearly all actives have a fitted effect of over 15% in size). A digest of the protocol:
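PGC/ERR reporter cell line, 2,000 cells per well, incubated 6 h at 37 C before 23 nL compound in DMSO was added. After 18 h at 37 C, One-Glo luminescence read following 30 min at room temperature.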

Nuclear receptor subfamily 1 group I member 3 (Homo sapiens), sequence (Q14994 whole entry, looked up): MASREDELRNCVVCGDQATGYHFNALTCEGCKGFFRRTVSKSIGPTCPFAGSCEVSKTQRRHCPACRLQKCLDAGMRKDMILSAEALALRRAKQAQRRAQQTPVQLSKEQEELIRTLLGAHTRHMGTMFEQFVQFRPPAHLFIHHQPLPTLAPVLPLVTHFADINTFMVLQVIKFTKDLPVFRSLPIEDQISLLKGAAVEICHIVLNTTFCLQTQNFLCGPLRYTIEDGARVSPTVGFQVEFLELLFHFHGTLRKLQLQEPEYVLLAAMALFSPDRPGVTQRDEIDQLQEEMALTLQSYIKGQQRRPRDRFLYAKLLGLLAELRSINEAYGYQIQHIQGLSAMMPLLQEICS

Turning to `CCCCOC(=O)COc1ccc(Cl)cc1Cl`, the Potency result in experiment [1], in experiment [2], in experiment [3], in experiment [4], in [5] and in experiment [7] was “inactive” in each case. In experiment [6], the compound was classed as inactive.

As to `CC(=O)OCC(=O)[C@@]12N=C(C)O[C@@H]1C[C@H]1[C@@H]3CCC4=CC(=O)C=C[C@]4(C)[C@H]3[C@@H](O)C[C@@]12C`, the Potency entry in experiment [1], in [2], in experiment [3], in experiment [8], in experiment [5] and in [7] was “inactive” each time. Further, the result in experiment [6] was inactive.

For the compound `O=C(O)c1ccc(C(=O)O)cc1`, the Potency entry in [1], in experiment [2], in [3], in [8], in experiment [5] and in experiment [7] was “inactive” each time. For the same compound, the compound was classed as inactive in experiment [6].

With `CCc1ccc(CCOc2ccc(CC3SC(=O)NC3=O)cc2)nc1` (configuration not stated), the Potency entry in experiment [1], in [2], in [3], in experiment [4], in experiment [5] and in [7] was “inactive” each time. In addition, in experiment [6], the call was inactive.

For `CCCC(C)=O`, the Potency result in [1], in experiment [2], in [3], in experiment [4], in experiment [5] and in [7] was “inactive” throughout. The compound was classed as inactive in experiment [6].

Consider `CC(C)c1ccc(S(=O)(=O)O)cc1`, for which the Potency entry in experiment [1], in [2], in experiment [3], in experiment [8], in [4] and in [5] was “inactive” each time. For the same compound, the Potency result in [7] was “inactive”. The compound was classed as inactive in experiment [6].

As to `CCCCCCCCC/C=C/CC1CC(=O)OC1=O` (configuration not stated), the Potency result in experiment [1], in experiment [2], in [3], in [8], in [5] and in experiment [7] was “inactive” throughout. Also, the outcome in [6] was inactive.

For the compound `CCCCN(CCCC)CCCC`, the Potency result in [1], in experiment [2], in experiment [3], in [8], in experiment [4] and in [5] was “inactive” in each case. The Potency entry in [7] is “inactive”. The compound was classed as inactive in experiment [6].

With `O=[N+]([O-])c1ccc(/C=C/c2ccc([N+](=O)[O-])cc2S(=O)(=O)O)c(S(=O)(=O)O)c1`, the Potency result in experiment [1], in experiment [2], in experiment [3] and in [7] was “inactive” in each case. For the same compound, the compound was called inactive in [6].

As to `CC(=O)Nc1cccc(O)c1`, the Potency result in [1], in experiment [2], in [3], in experiment [8], in experiment [4] and in experiment [5] was “inactive” each time. Moreover, the Potency entry in [7] was “inactive”. The result in [6] was inactive.

In the case of `C/C=C1/CC2C=CC1C2` (configuration not stated), the Potency entry in experiment [1], in experiment [2], in [3], in experiment [4], in experiment [5] and in experiment [7] was “inactive” each time. Besides, in experiment [6], the result was inactive.

Regarding `C[C@H]1C[C@H]2[C@@H]3CCC4=CC(=O)C=C[C@]4(C)[C@@]3(F)[C@@H](O)C[C@]2(C)[C@@]1(O)C(=O)CO`, the Potency result in experiment [1], in experiment [2], in experiment [3], in experiment [4], in experiment [5] and in [7] was “inactive” in each case.

With `CCCCCCCC(=O)OC`, the Potency result in experiment [1], in [2], in experiment [3], in [8], in experiment [4] and in [5] was “inactive” throughout. In [7], the Potency result is “inactive”. Further, in experiment [6], the compound was called inactive.

`CCCCCCOCCO`: the Potency entry in experiment [1], in experiment [2], in experiment [3], in experiment [4], in experiment [5] and in experiment [7] was “inactive” in each case. The result in [6] was inactive.

`Cc1ccc(N(C)C)cc1`: the Potency result in experiment [1], in [3], in experiment [8], in experiment [4], in experiment [5] and in [7] was “inactive” each time. For the same compound, the Potency entry in experiment [2] was “inactive and 27.3 µM (active)”. In addition, in [6], the call was inactive.

For `C[Si](O[Si](C)(C)C)O[Si](C)(C)C`, the Potency entry in experiment [1], in experiment [2], in experiment [3], in [8], in [5] and in [7] was “inactive” in each case. Also, the compound was called inactive in experiment [6].

For `O=C(OCCOCCOC(=O)c1ccccc1)c1ccccc1`, the Potency result in experiment [1], in experiment [2], in experiment [3], in experiment [5] and in experiment [7] was “inactive” in each case. In addition, the outcome in experiment [6] was inactive.

As for `Cc1occc(=O)c1O`, the Potency result in [1] is “inactive and 50.9 µM (active)”. Moreover, the Potency entry in experiment [2], in [3], in [8], in experiment [5] and in [7] was “inactive” each time. Moreover, the result in [6] was inactive.

As for `O=c1[nH]c(=O)n([C@H]2C[C@H](O)[C@@H](CO)O2)cc1Br`, the Potency result in [1], in [3], in experiment [8], in [5] and in experiment [7] was “inactive” throughout. Further, the Potency in experiment [2] is 7.81 µM (active) and 10.6 µM (active).

As for `CCCCCCCCCCCCOCCO`, the Potency result in experiment [1], in [2], in [3], in experiment [8], in [4] and in experiment [5] was “inactive” throughout. In experiment [7], the Potency result was “inactive”. Besides, the compound was called inactive in experiment [6].

For `CCOC(=O)NNc1nncc2ccccc12`, the Potency entry in experiment [1], in experiment [2], in experiment [3], in [8], in experiment [5] and in experiment [7] was “inactive” in each case. Also, the call in [6] was inactive.

On to `CCCCCC(N)=O`, for which the Potency result in experiment [1], in experiment [2], in [3], in experiment [8], in experiment [5] and in [7] was “inactive” in each case. Also, the compound was called inactive in experiment [6].

In the case of `CCCCCC/C(C=O)=C\c1ccccc1`, the Potency result in experiment [1], in [2], in experiment [3], in experiment [8], in [5] and in experiment [7] was “inactive” in each case. Moreover, in [6], the outcome was inactive.

With `C=C(C)C(=O)OCCOCCOCCOC(=O)C(=C)C`, the Potency entry in experiment [1], in [2], in [3], in experiment [8], in [4] and in experiment [5] was “inactive” throughout. Also, the Potency result in [7] is “inactive”. In [6], the compound was called inactive.

Regarding `CCN(CC)c1ccc(C(=O)c2ccccc2C(=O)O)c(O)c1`, the Potency result in [1], in experiment [3], in experiment [8], in [4], in experiment [5] and in experiment [7] was “inactive” throughout. Moreover, in experiment [2], the Potency was 61.3 µM (active) and 34.4 µM (active).

Take `C=C(C)C(=O)Nc1ccc(Cl)c(Cl)c1`: the Potency entry in [1], in experiment [3], in experiment [8] and in experiment [5] was “inactive” each time. The Potency in experiment [2] was 55 µM (active) and 48.4 µM (active); in experiment [7], 102 µM (active). The result in experiment [6] was inactive.

`COc1ccc(Cl)cc1C(=O)NCCc1ccc(S(=O)(=O)NC(=O)NC2CCCCC2)cc1`: the Potency result in experiment [1], in [2], in experiment [3], in experiment [8], in [5] and in experiment [7] was “inactive” throughout.

With `CC1=CCC2CC1C2(C)C` (configuration not stated), the Potency result in [3], in experiment [8], in experiment [4], in experiment [5] and in experiment [7] was “inactive” throughout. For the same compound, the compound was called inactive in experiment [6].

For `c1ccc(OCCOc2ccccc2)cc1`, the Potency result in [1], in experiment [3], in [8], in experiment [5] and in experiment [7] was “inactive” throughout. Moreover, the call in experiment [6] was inactive.

In the case of `C[C@H]1C[C@@H]2[C@H]([C@@H](O)C[C@@]3(C)[C@H]2CC[C@]3(O)C(=O)CO)[C@@]2(C)C=CC(=O)C=C12`, the Potency entry in experiment [3], in experiment [9], in experiment [5] and in experiment [7] was “inactive” each time. Also, in experiment [10], the call was inactive.
